Experimental findings from PubChem BioAssay (NCI) are described below.

This is part of a sample that, as a whole, favours compounds with a hit. Of some 83,000 tested, about 20% had one in any assay.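 Growth was measured after 48 h exposure to one concentration of compound in 96-well plates. Values under 10 count as active.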 Unmarked numbers belong to inactive results. The source made the active and inactive calls.

This assay has as its system NCI/ADR-RES ovarian. As to the kind of experiment: NCI-60 one-dose screen, 48 h (100 = growth as untreated, 0 = no growth, -100 = all killed). As to conditions: 10 µM unless noted. As for the experimental part: Growth inhibition of the NCI/ADR-RES human […] tumor cell line is measured as a screen for anti-cancer activity. Cells are grown in 96 well plates and exposed to the test compound for 48 hours. Compounds are tested at a single concentration, which is 10^-5 M for most compounds. The reported endpoint is percent growth (GI% or GIPRCNT), where numbers from 0 - 100% represent growth inhibition, and numbers from -100% - 0 represent cell death. For example, a value of 40 represents 60% growth inhibition. A value of 0 means no net growth occurred over the course of the experiment. A value of -40 indicates 40% of cells at the beginning of the experiment died by the end of the experiment. A value of -100 means all cells are dead at the end of the experiment.
NCI-60 Human Tumor Cell Lines Screen was performed using the standard one-dose NCI protocol, which is described in more detail at https://dtp.cancer.gov/discovery_development/nci-60/default.htm.
Compounds with GIPRCNT values below 10 were considered active. Activity score was based on GIPRCNT using the following formula: […]
Score is 0 for GIPRCNT values of 100 or above, 50 for GIPRCNT values of 0, and 100 for GIPRCNT values of -100.
Consider `CCOC(=O)c1cc2c(n1Cc1cccc(OC)c1)-c1oncc1CCC2`, for which the growth was 12.2%.
As for `O=NN(Cc1cccnc1)C(=O)NC1CCCCC1`, the growth was 105%.
`COc1ccc(-c2nc(N3CCN(C(=O)C4CCCCC4)CC3)c3c4c(sc3n2)CCCC4)cc1`: the growth was 84.2%.
On to `O=C(Nc1ccc(N2CCNCC2)cn1)c1[nH]ncc1Nc1ncnc2sccc12`, for which the growth was 91%.
Turning to `Cc1cc2c(c(C)c1Cl)C(=O)/C(=C/c1cccc([N+](=O)[O-])c1)O2`, the growth was 101%.
The value for `C1CCN(c2nc(N3CCCCC3)nc(N3CCOCC3)n2)CC1` was 103%.
Regarding `CCOC(=O)CSc1c(-c2ccccc2)c2cc(Cl)ccc2[nH]c1=O`, the growth is 84.3%.
With `COC(=O)/C(CCC=C(C)C)=C1\[C@@H](OC(C)=O)C[C@@]2(C)[C@H]1C[C@@H](O)[C@H]1[C@@]3(C)CC[C@H](NCc4ccccc4)[C@@H](C)[C@@H]3CC[C@@]12C`, the growth was 64.6%.
In the case of `COC(=O)c1c2c(c(C)[n+]([O-])c1C)C(=O)C(NCc1ccc(Br)cc1)=CC2=O`, the growth was -3.23% (active).
For `COc1cccc(/C=C/C(=O)c2c(C)nc3ccccc3c2/C=C/c2ccccc2)c1OC`, the growth is 10%.
For `CC[C@H](C)[C@@H](C(=O)OC)n1cc(CNC(=O)[C@@H](Cc2ccccc2)NC(=O)OCc2ccccc2)nn1`, the growth is 94.4%.
Regarding `COc1cc(/C=C2\CCC/C(=C\c3cc(CN4CCOCC4)c(O)c(OC)c3)C2=O)cc(CN2CCOCC2)c1O`, the growth is 23.3%.
As to `O=C1c2cc(Cl)ccc2Oc2cc([N+](=O)[O-])ccc2N1c1ccc(F)cc1F`, the growth is 97.7%.
As for `O=c1c2cc(F)ccc2sc2c(Nc3ccncc3)nc3ccccc3c12`, the growth was -9.24% (active).
As to `COc1cc(/C=C/C(=O)c2ccc(Nc3nc(NCCO)nc(N4CCOCC4)n3)cc2)cc(OC)c1OC`, the growth is 53.7%.
`Cn1nc(C(C)(C)C)cc1NC(=O)Cc1ccc(/C=C2\C(=O)Nc3ccccc32)cc1`: the growth is 66.9%.
The value for `O=c1oc2ccc(Cl)cc2c(=O)n1-c1cc(C(F)(F)F)cc(C(F)(F)F)c1` was 5.39% (active); that for `CC(C)c1ccc(S(=O)(=O)NC(=O)NC2CCCC2)cc1` was 105%.
With `O=C(NC(=S)Nc1cccc(NC(=S)NC(=O)c2ccccc2)c1)c1ccccc1`, the growth is 60.1%.
As to `O=c1oc2ccc(Cl)cc2c(=O)n1-c1ccc(Cl)cc1F`, the growth is 6.2% (active).
As to `CCCCN1CCN(c2ccc3nc(-c4ccc5nc(-c6ccc(C(F)(F)F)cc6)[nH]c5c4)[nH]c3c2)CC1`, the growth was 54.8%.
The value for `COc1ccccc1CNC(=O)C1c2ccccc2C(=O)N(CC(C)C)C1c1cccs1` (stereo not given) was 71.4%; that for `Cc1cccc2c(=O)c3c(sc12)c(N1CCNCC1)nc1ccccc13` was 83.1%; that for `Cc1ccc2nc(NC(=O)CSC(=S)N3CCN(c4ccccc4)CC3)sc2c1` was 88.2%.
Regarding `O=c1c(-c2nc3ccccc3[nH]2)cc2ccccc2n1Cc1cn(Cc2ccccc2Cl)nn1`, the growth was 40.6%.
For `COc1cc(C(=O)Nc2ccc(-c3nc4ccccc4[nH]3)cc2)cc(OC)c1OC`, the growth was 52.5%.
Regarding `COc1ccc(CCN2C(=O)/C(=C/c3ccc(C4Oc5ccccc5C5CC(c6cccc(OC)c6)=NN54)cc3)SC2=S)cc1` (stereo not given), the growth is 104%.
Consider `CN(C)/C=C1\SC(=Nc2ccc(Cl)cc2)NC1=O`, for which the growth is 102%.
For the compound `O=C1Nc2ccccc2/C1=C/c1ccc[nH]1`, the growth was 99.9%.
Regarding `COc1cccc(C(=O)Cn2cc(/C=C(\C#N)S(=O)(=O)c3ccccc3)c3ccccc32)c1`, the growth is 90.6%.
As to `O=C1c2ccc3c4c(ccc(c24)C(=O)N1CCCCO)C(=O)N(CCCCO)C3=O`, the growth was 82.2%.
The value for `Clc1ccc(COc2ccc(Nc3ncnc4onc(-c5ccccc5)c34)cc2)cc1` was 77%.
The value for `CC1CCCCN1CCCNC(=O)c1ccc2c(c1)sc1nc(-c3ccc(F)cc3)cn12` (stereo not given) was 87.6%; that for `COc1cc(/C=C2\CCC/C(=C\c3cc(CN4CCCCC4)c(O)c(OC)c3)C2=O)cc(CN2CCCCC2)c1O` was 87.2%; that for `CCC1=C[C@@H]2CN(C1)Cc1c([nH]c3ccccc13)[C@@](C(=O)OC)(c1cc3c(cc1OC)N(C)[C@H]1[C@@](O)(C(=O)OC)[C@H](OC(C)=O)[C@]4(CC)[C@@H]5C[C@@H]5CN5CC[C@]31[C@@H]54)C2` was 1.35% (active).
The value for `O=C(Nc1ccc(F)c(Cl)c1)Nc1ccc(Cl)c(Cl)c1` was 59.1%; that for `NCCOc1ncccc1/C=C1\c2ccccc2-c2ccc([N+](=O)[O-])cc21` was -45.4% (active).
On to `O=C(Nc1ccc(N2CCNCC2)cc1)c1[nH]ncc1Nc1ncnc2sc3c(c12)CCC3`, for which the growth is -57.3% (active).
As to `NCCCNc1nc2ccccc2c2c(=O)c3cc(F)ccc3sc12`, the growth is 11.4%.
As to `COc1ccc(C2C3=C(COC3=O)N(CCO)c3cc4c(cc32)CCC4)cc1` (stereo not given), the growth is 65.3%.
